test system: VDR:RXRa (NR concentration 270 nM, RXRa partner concentration 90 nM); assay: PBM binding z-score (relative to random genomic background probes); higher = stronger binding; sequences stand for … in GC…GCGATTGACAGCGTAGAATGAAGG
Procedure: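 Protein-binding microarray (Agilent 4x180K custom design, double-stranded 60-nt probes: 5' GC cap, 34-nt variable region, 24-nt constant primer region; full probe sequence given). Purified or IVT nuclear receptor:RXRα heterodimers (3:1 NR:RXRα, mostly 270:90 nM) or homodimers were incubated for 1 h in PBS with 2% milk and no ligand, then detected with Alexa488 antibodies. Fluorescence from o1-orientation probes (~5 replicates averaged) was converted to z-scores against 500 random hg19 background probes. Variable regions are seed direct-repeat (DR0–DR5) sites, all their single-nucleotide variants and half-site ablations.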

| Sequence | PBM binding z-score |
| --- | --- |
| ATCTCTAGGTAAGACTCAGTTCAGTGAAGAACGC | 0.833 |
| ATATGTAGGTTCAGGGTCATTCAGGTTGGTTCGC | 6.03 |
| ACAGACAGGTGATGAAGGTACCTCAGGCTATCAT | -0.291 |
| TCTTGTAGATCAGCAGGTTAAGCAAGCTGGCCAA | 0.275 |
| CGCCCAAGGTCAGAGAGGTCAGTGAATGCCGAGT | 7.36 |
| TAGCCTAGGTCCTGGGCCAGTATACCACGCGAAC | -0.679 |
| CCGAGTAGGTTATGGGGCCTTCAGGCAACGGTGA | -0.408 |
| AATACAGGGTCACTAGTCCAGAGTAGGTACGAAT | 4.05 |
| AGAATGAGGTTAAGATCAGGGCAACAGAATACAT | 2.23 |
| ACTAGCACGCCAAGGGTCACTCAAGATTAGTCCG | 2.97 |
| CGTCCAAGGCCAATGCTAGGTCAGTGAAAGCATT | 0.034 |
| TTACCAAGGTGAAAGCTCGTTGATGCACGCCTTG | -0.288 |
| ACTTTTAGTTGACTTAGGGCAACCGATACGACGC | 0.839 |
| AATACAGGGTCATCGTAGGCCCGAGTACGCACAG | 4.95 |
| TAGCCTAGGTCAGATCGGGCTAGTATACGCTATA | 0.302 |
| GCAGACAGGTGAAACGCAGGTAACTAAGGGTGGC | -0.407 |
| TATCGGAGGACACGAAAGGTCAGAGCTCGACATC | 3.49 |
| CAAACTAGGTCACAGAGGTAAAAGTCCGTGCGTA | 4.96 |
| ACCTCTAGGTAACAAGTTCAGTGAAAGAGAGGAC | 1.59 |
| GATACTGGGTCAAGGCCAGAGTACGCGTATTGAT | 1.46 |

| Sequence | PBM binding z-score |
| --- | --- |
| CCTTACGGGTCACTGAAAGGTTATAGCATTTGGA | 4.52 |
| ACTCGGAGGACAAAGGTCGGAGCTACGCCAGTGA | 0.947 |
| CCTACTGGGCCAGTCAGAGGTCATTGATCATATG | 3.67 |
| GCGCCTGGGGCAAAGCAGGTTACCATAAGGTTGG | -0.092 |
| ATGTCTAGGTAACCAAGTTCAGTGAATGCCGAAC | 3.97 |
| CGTCCAAGGTCATAGGATGTCAGTGAAGACAGAT | 4.77 |
| TCTGCTAGGTCAACGATGGTCAACTAATCTGCTA | 2.27 |
| GCAGACAGGTGAAACGCAGGTAACTCTGGGTGGC | -0.545 |
| TCAGACAGGTGAACGTAACTCAGGTACGCAGTCG | 0.682 |
| ATATGTAGGTTAGCTGGGGTGATTCAGACTAGGC | 1.01 |
| TGAATGAGGTTAAGGATCAGGGAACGTGGCGTCG | 0.99 |
| AGAATGAGGTTATACGTAGATCCGGGAAGAAAGT | 1.15 |
| CCTTACGGGTCACTCCAAGTTATAGCATCGGAGT | 2.82 |
| TCTAGCAGGCCAGAGGGTCACTCATGAGGTACGG | 1.4 |
| TAGCCTAGGTCATGTGGGCCAGTATAGTGTCGGC | 2.62 |
| GCTATTAGTTAAAAGGGCAACCGAATGATTCTCG | 0.193 |
| AATACAGGGTCAGCGTAGGCCAGAGTACGCACAG | 3.44 |
| TAGCCTAGGTCACTCAGGGGCCAGTATAGAAAGC | 2.42 |
| TAGCCTAGCTCATGCGGGCCAGTATAGTGTCGGC | -1.1 |
| TCTAGTTGGTCACGGAGGCCACACACGACGGGTA | 2.19 |

From the supplement of paper PMC6555819
